Laboratory results published in the supplement of paper PMC4371806.
Whole data set: some 1,600 compounds, median “plate-normalized OD600 growth (mean of duplicates)” near 0.31, cut for the lowest 2% near 0.23. For the sample, the lowest values were picked, then their nearest neighbours and some compounds at random.

System: Escherichia coli BW25113
Assay: plate-normalized OD600 growth (mean of duplicates) (OD600 (normalized)); higher = more growth (less inhibition)
Settings: 10 µM
Method: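 E. coli BW25113 in LB (100 µl, 96-well, no shaking) was exposed to 10 µM of each compound (here the ChemBridge subset of a ~30,000-member library) and grown at 37°C for 24 h or 15°C for 48 h, in duplicate. Growth was read as OD600 and the duplicate ODs were normalized across screening plates to correct plate-to-plate variation.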

COc1ccc(-c2c(C)[nH]n3c(=O)cc(-c4ccc([N+](=O)[O-])cc4)nc23)cc1
plate-normalized OD600 growth (temperature: 15°C, 48 h): 0.24 | plate-normalized OD600 growth (temperature: 37°C, 24 h): 0.608

CCCN(CCO)Cc1ccccc1F
plate-normalized OD600 growth (temperature: 15°C, 48 h): 0.235 | plate-normalized OD600 growth (temperature: 37°C, 24 h): 0.589

COc1ccc(N2C(=O)CC(N3CCN(c4ccc(F)cc4)CC3)C2=O)cc1 (stereo not given)
plate-normalized OD600 growth (temperature: 15°C, 48 h): 0.24 | plate-normalized OD600 growth (temperature: 37°C, 24 h): 0.59

CCOc1cc(/C=C(\C#N)c2nc(-c3ccc(OC)cc3)cs2)ccc1O
plate-normalized OD600 growth (temperature: 15°C, 48 h): 0.262 | plate-normalized OD600 growth (temperature: 37°C, 24 h): 0.615

Cc1nn(-c2ccccc2)c(N2CCCCC2)c1C=O
plate-normalized OD600 growth (temperature: 15°C, 48 h): 0.266 | plate-normalized OD600 growth (temperature: 37°C, 24 h): 0.62

COc1cc(C(=O)n2c(C)nc3ccccc32)cc(OC)c1OC
plate-normalized OD600 growth (temperature: 15°C, 48 h): 0.246 | plate-normalized OD600 growth (temperature: 37°C, 24 h): 0.616

COc1cccc(Nc2nc(-c3ccc(OC)c(F)c3)cs2)c1
plate-normalized OD600 growth (temperature: 15°C, 48 h): 0.245 | plate-normalized OD600 growth (temperature: 37°C, 24 h): 0.609

COc1ccc(CNCCC2CCOC(C)(C)C2)cc1 (stereo not given)
plate-normalized OD600 growth (temperature: 15°C, 48 h): 0.263 | plate-normalized OD600 growth (temperature: 37°C, 24 h): 0.65

CC(=O)NC(Cc1ccccc1)Cc1ccccc1
plate-normalized OD600 growth (temperature: 15°C, 48 h): 0.248 | plate-normalized OD600 growth (temperature: 37°C, 24 h): 0.608

O=[N+]([O-])c1ccccc1/C=C/CN1CCCCC1CO (stereo not given)
plate-normalized OD600 growth (temperature: 15°C, 48 h): 0.264 | plate-normalized OD600 growth (temperature: 37°C, 24 h): 0.63

Cc1cc(C)n(C(=O)c2ccccc2Br)n1
plate-normalized OD600 growth (temperature: 15°C, 48 h): 0.226 | plate-normalized OD600 growth (temperature: 37°C, 24 h): 0.655

O=C(CC1Nc2ccccc2NC1=O)Nc1ccccc1 (stereo not given)
plate-normalized OD600 growth (temperature: 15°C, 48 h): 0.24 | plate-normalized OD600 growth (temperature: 37°C, 24 h): 0.597

CCOc1ccc(C(=O)c2ccc([N+](=O)[O-])cc2Cl)cc1
plate-normalized OD600 growth (temperature: 15°C, 48 h): 0.265 | plate-normalized OD600 growth (temperature: 37°C, 24 h): 0.637

CCN1CCN(C/C=C/c2ccccc2)CC1
plate-normalized OD600 growth (temperature: 15°C, 48 h): 0.28 | plate-normalized OD600 growth (temperature: 37°C, 24 h): 0.634

CN(C)c1nc(N)nc(-c2ccco2)n1
plate-normalized OD600 growth (temperature: 15°C, 48 h): 0.226 | plate-normalized OD600 growth (temperature: 37°C, 24 h): 0.632

Cc1cc(NO)nc(-c2ccc(Br)cc2)n1
plate-normalized OD600 growth (temperature: 15°C, 48 h): 0.221 | plate-normalized OD600 growth (temperature: 37°C, 24 h): 0.622

CCN(CCN(C)C)C1CCCCCC1
plate-normalized OD600 growth (temperature: 15°C, 48 h): 0.26 | plate-normalized OD600 growth (temperature: 37°C, 24 h): 0.618

CC1(C)CC(=O)c2c(CC3CC(=O)NC(=O)C3)noc2C1
plate-normalized OD600 growth (temperature: 15°C, 48 h): 0.222 | plate-normalized OD600 growth (temperature: 37°C, 24 h): 0.614

CCOc1ccc(-c2ncnn2-c2ccc([N+](=O)[O-])cc2)cc1
plate-normalized OD600 growth (temperature: 15°C, 48 h): 0.222 | plate-normalized OD600 growth (temperature: 37°C, 24 h): 0.625

N#CCCN(CCN1CCCC1)S(=O)(=O)c1cccc2nsnc12
plate-normalized OD600 growth (temperature: 15°C, 48 h): 0.253 | plate-normalized OD600 growth (temperature: 37°C, 24 h): 0.624

CC(C)NCC(=O)NC12CC3CC(CC(C3)C1)C2
plate-normalized OD600 growth (temperature: 15°C, 48 h): 0.266 | plate-normalized OD600 growth (temperature: 37°C, 24 h): 0.656

COc1ccc(OC)c(Nc2nc(C)c(C(C)=O)s2)c1
plate-normalized OD600 growth (temperature: 15°C, 48 h): 0.272 | plate-normalized OD600 growth (temperature: 37°C, 24 h): 0.646

c1ccc(CCN2CCN(c3ccccc3)CC2)cc1
plate-normalized OD600 growth (temperature: 15°C, 48 h): 0.227 | plate-normalized OD600 growth (temperature: 37°C, 24 h): 0.62

N#CC1=C(N)NC(SCC(=O)Nc2ccc(Br)cc2)=C(C#N)C12CCCCC2
plate-normalized OD600 growth (temperature: 15°C, 48 h): 0.252 | plate-normalized OD600 growth (temperature: 37°C, 24 h): 0.586

O=C(O)c1ccc(S(=O)(=O)c2ccc(O)cc2)cc1
plate-normalized OD600 growth (temperature: 15°C, 48 h): 0.247 | plate-normalized OD600 growth (temperature: 37°C, 24 h): 0.592

CN(Cc1ccccc1)C1CC(=O)N(c2ccc(C(=O)O)cc2)C1=O (stereo not given)
plate-normalized OD600 growth (temperature: 15°C, 48 h): 0.246 | plate-normalized OD600 growth (temperature: 37°C, 24 h): 0.621

C=CCSc1nc(N)c(C#N)c(CC)c1C#N
plate-normalized OD600 growth (temperature: 15°C, 48 h): 0.239 | plate-normalized OD600 growth (temperature: 37°C, 24 h): 0.605

O=C(CN1CCCCC1)NC12CC3CC(CC(C3)C1)C2
plate-normalized OD600 growth (temperature: 15°C, 48 h): 0.274 | plate-normalized OD600 growth (temperature: 37°C, 24 h): 0.65

CCc1ccc(-c2csc(Nc3cccc(OC)c3)n2)cc1
plate-normalized OD600 growth (temperature: 15°C, 48 h): 0.222 | plate-normalized OD600 growth (temperature: 37°C, 24 h): 0.604

CCSC1=C(C#N)C(c2ccc(Cl)cc2Cl)CC(=O)N1 (stereo not given)
plate-normalized OD600 growth (temperature: 15°C, 48 h): 0.255 | plate-normalized OD600 growth (temperature: 37°C, 24 h): 0.65
